Screen size: about 1,300 compounds; about 25 (2%) were called active. Where a call stands in place of a potency, no number is given. Inconclusive results (about 9%) are left out. Calls come from the whole dose curve; as a rule, active = well fitted activation curve with a large enough effect; inconclusive = small, poorly fitted or top-dose-only effect; inactive = flat fitted curve, though single readings scatter. Only a selection was taken, and actives are over-represented in it overall.
Potency is the fitted concentration of half-maximal effect.

For this assay, the target named is Glucagon-like peptide 1 receptor (Homo sapiens) (UniProt P43220). The experiment in a line: qHTS of GLP-1 Receptor Agonists: Hit Validation. The conditions noted are these: HEK293 GLP-1R, cAMP-response luciferase, 4-6 h; series mostly up to 46.1 µM. The essentials: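 Stably transfected HEK293 cells co-expressing GLP-1R and a cAMP-responsive luciferase reporter, plated 12 h before compound. Compound exposure 4-6 hr at 37 deg C, 5% CO2; luciferase luminescence read after 12 min detection at RT.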
Chain of Glucagon-like peptide 1 receptor (Homo sapiens) (P43220 whole entry, looked up): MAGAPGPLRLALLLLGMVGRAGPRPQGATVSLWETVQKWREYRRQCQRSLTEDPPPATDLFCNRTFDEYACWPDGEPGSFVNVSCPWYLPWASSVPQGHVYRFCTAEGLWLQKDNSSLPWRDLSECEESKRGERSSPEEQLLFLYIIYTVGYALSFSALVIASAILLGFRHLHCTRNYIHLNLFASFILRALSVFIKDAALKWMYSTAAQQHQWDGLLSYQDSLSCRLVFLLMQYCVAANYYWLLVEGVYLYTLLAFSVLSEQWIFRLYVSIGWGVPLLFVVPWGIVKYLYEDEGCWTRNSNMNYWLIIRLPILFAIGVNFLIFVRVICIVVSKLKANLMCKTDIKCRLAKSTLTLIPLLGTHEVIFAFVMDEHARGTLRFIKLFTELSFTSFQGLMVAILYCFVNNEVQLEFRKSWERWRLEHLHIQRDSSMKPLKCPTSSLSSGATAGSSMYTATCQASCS
For orientation: qHTS replaces the single test concentration by a dilution series.
In the case of `C=CCSc1nc2c(c(=O)[nH]c(=O)n2C)n1CC`, the Potency result is “inactive”.

For the compound `CC(C)Cn1cnc2c(SCc3ccccc3F)nc(N)nc21`, the Potency result was “inactive”.

With `OCCNc1nc(-c2ccccc2)c2cc(Cl)ccc2n1`, the Potency entry was “inactive”.

Consider `O=c1c2c3c(sc2nc(NCCO)n1Cc1ccco1)CCCCC3`, for which the Potency entry is “inactive”.

For `COc1ccc(C(=O)c2cc([N+](=O)[O-])ccc2N2CCOCC2)cc1`, the Potency result was “inactive”.

For the compound `CCN(CC)c1ncnc2c1cnn2Cc1ccc(C)cc1`, the Potency entry was “inactive”.

With `COc1cccc(-c2cnc3c(NC=O)cc(-c4ccc(N(C)C)cc4)cn23)c1`, the Potency result was “inactive”.

On to `COc1ccccc1Nc1cc(C(=O)NCc2cccnc2)c2ccccc2n1`, for which the Potency result is “inactive”.

For the compound `CCOc1ccc(Br)cc1S(=O)(=O)Nc1ccc(C(=O)OCC(=O)N(C)c2ccccc2)cc1`, the Potency entry is “inactive”.

As to `Cc1ccnc(NC(=O)C23CC4CC(CC(C4)C2)C3)c1`, the Potency result is “inactive”.

For the compound `COc1ccc(CCN(C)C/C=C/c2ccccc2[N+](=O)[O-])cc1OC`, the Potency result is “inactive”.

On to `CCC(=O)Nc1sc2c(c1C#N)CCCCC2`, for which the Potency result is “inactive”.

For `O=C(Nc1ccccc1)OCc1cc(-c2ccccc2Cl)on1`, the Potency entry is “inactive”.

As for `C=CCOc1ccc(CNc2nccs2)cc1OCC`, the Potency entry is “inactive”.

For `CCOC(=O)c1c(NC2OC(=O)c3c2ccc(OC)c3OC)sc(C(=O)OC(C)(C)C)c1C` (stereo not given), the Potency result was “inactive”.

With `COc1ccc(-c2cc(C(=O)N3CCCC(C(F)(F)F)C3)c3ccccc3n2)cc1OC` (stereo not given), the Potency result is “inactive”.

`CCCCCCSC1=C(C#N)C(c2ccc(O)cc2)CC(=O)N1` (stereo not given): the Potency result was “inactive”.

In the case of `COc1cc2c(cc1OC)/C(=C/C(=O)N1CCOCC1)NC(C)(C)C2`, the Potency result is “inactive”.

`Cc1c(C)n(Cc2ccccc2)c2ncnc(NCCO)c12`: the Potency result was “inactive”.

Turning to `CCOC(=O)c1cnc2c(c(C)nn2CC)c1NC1CC1`, the Potency result was “inactive”.

Regarding `COc1ccc(-c2nc(C#N)c(NC(C)c3ccccc3)o2)cc1OC` (stereo not given), the Potency result was “inactive”.

Consider `Cc1cccc(-c2nc(C#N)c(N3CCCCCC3)o2)c1`, for which the Potency entry was “inactive”.

Turning to `Cc1ccc(-c2cc(NC=O)c3ncc(-c4cnn(C)c4)n3c2)cc1`, the Potency entry was “inactive”.

As to `OC(c1ccccc1)c1nc(-c2ccccc2)cs1` (stereo not given), the Potency result is “inactive”.

Consider `CCOc1ccc(C(C)=O)cc1COC(=O)CCc1cc(OC)c(OC)c(OC)c1`, for which the Potency result is “inactive”.

In the case of `COC(=O)Cc1c(C)c2ccc(OCc3nn[nH]n3)cc2oc1=O`, the Potency entry is “inactive”.

In the case of `Cc1ccc(NC(=O)COc2ccc(CCO)cc2-n2nc3ccccc3n2)cc1C`, the Potency entry was “inactive”.

On to `Cc1cccc(-c2nnc3sc(-c4ccccc4C)nn23)c1`, for which the Potency result was “inactive”.

For the compound `CCN(CC)c1nc2ccccc2nc1C(C#N)C(=O)NCCCOC` (stereo not given), the Potency entry was “inactive”.

`O=C(NC1CCCCCC1)C(=O)NC1CC1`: the Potency entry was “inactive”.

As to `COc1cccc(-c2cnc3c(NC(C)=O)cc(-c4ccc(OC)c(OC)c4)cn23)c1`, the Potency result is “inactive”.

Take `COC(=O)c1ccc(CSc2nnc3nc(C)cc(C)n23)cc1`: the Potency result is “inactive”.

In the case of `CSc1nnc(C)c(/C=C/Nc2ccc(F)cc2)n1`, the Potency entry is “inactive”.

As to `CCOC(=O)C1(C)CCCN(C(=O)c2cc(C)oc2C)C1` (stereo not given), the Potency entry was “inactive”.

Turning to `O=C(NCc1cccs1)c1cccc2c(-c3cccnc3)coc12`, the Potency was 9.2 µM (active).

Consider `Clc1ccccc1Nc1nc(NCC2CC2)nc2ccsc12`, for which the Potency result was “inactive”.

For `CC(=O)c1ccc(-c2cnc3c(NC=O)cc(-c4ccccc4Oc4ccccc4)cn23)cc1`, the Potency result is “inactive”.

As to `COC(=O)c1ccc(Cn2nc(-c3cc(C)ccc3C)ccc2=O)cc1`, the Potency result was “inactive”.

Turning to `CCOC(=O)c1sc(NC(=O)/C=C/c2cnn(CC)c2C)c(C(=O)OCC)c1C`, the Potency entry is “inactive”.

On to `NS(=O)(=O)c1cccc(NC(=O)Nc2ccccc2)c1`, for which the Potency entry was “inactive”.

Regarding `Cc1nn(C)cc1CNC(=O)c1cnn2c(C(F)F)cc(C3CC3)nc12`, the Potency result is “inactive”.

Regarding `c1ccc(Cn2nnc3c(N4CCC5(CC4)OCCO5)ncnc32)cc1`, the Potency entry was “inactive”.

`CCc1cc(=O)oc2c3c(cc(OCC(=O)Nc4cccnc4)c12)OC(C)(C)CC3`: the Potency entry was “inactive”.

Turning to `COc1cc(-c2nc(Cc3ccccc3Cl)no2)cc(OC)c1OC`, the Potency result was “inactive”.

In the case of `COC(=O)CCSCC(=O)N1N=C(c2ccc(OC)cc2)CC1c1cccc(OC)c1OC` (stereo not given), the Potency entry was “inactive”.

With `CCOc1ccc(-c2nnc3n2N=C(c2ccc(OC)cc2)CS3)cc1`, the Potency result was “inactive”.

As to `COc1ccc(-c2cc(NC=O)c3ncc(-c4ccc(OC)c(OC)c4)n3c2)cc1`, the Potency was 18.4 µM (active).

Turning to `COc1ccc(CSc2nnnn2-c2ccccc2)cc1`, the Potency result is “inactive”.

`CCOC(=O)n1c(=O)n(Cc2ccccc2Cl)c2ccccc21`: the Potency entry is “inactive”.

For `CN(C)c1ncnc2sc(-c3ccccc3)cc12`, the Potency result is “inactive”.

On to `Cc1c(C(=O)N(C)C(C)c2ccccn2)oc2c(F)cccc12` (stereo not given), for which the Potency entry was “inactive”.

As to `OC1CCCN(c2c3c(nc4cc(-c5cccc(F)c5)nn24)CCCC3)C1` (stereo not given), the Potency entry was “inactive”.

For `Oc1ccccc1/C=N/N1CCN(c2ccccn2)CC1`, the Potency entry is “inactive”.

With `C#CCOc1ccc2c3c(c(=O)oc2c1)CCCC3`, the Potency entry was “inactive”.

For the compound `CCCCn1c(=NC(=O)c2cccnc2)c(C(=O)OCC)cc2c(=O)n3ccccc3nc21`, the Potency entry is “inactive”.

In the case of `COCCNc1nc(Nc2ccccc2Cl)c2sccc2n1`, the Potency entry is “inactive”.

As to `CCC(C)Nc1nc(N)c([N+](=O)[O-])c(Nc2ccccc2OC)n1` (stereo not given), the Potency result is “inactive”.

`Cc1ccccc1Nc1nc(N)nc(-c2oc3ccccc3c2C)n1`: the Potency entry was “inactive”.

On to `COC(=O)c1ccc2c(=O)[nH]c(COC(=O)c3[nH]c(C)c(C(C)=O)c3C)nc2c1`, for which the Potency entry was “inactive”.

Regarding `CCCOc1ccc2c(=O)c(-c3cc(C(=O)OC)oc3C)c(C)oc2c1`, the Potency result was “inactive”.

Regarding `CCn1nc(NC(=O)c2ccco2)c2cc3cc(C)ccc3nc21`, the Potency result is “inactive”.

Consider `CCOC(=O)CN1C(=O)S/C(=C/c2ccc(OCc3ccc(C(=O)O)cc3)cc2)C1=O`, for which the Potency result was “inactive”.

As for `Cc1nn(-c2ccccc2)c(Cl)c1/C=N/NC(N)=O`, the Potency entry was “inactive”.

On to `COc1ccc(-c2nn3c(COc4ccccc4)nnc3s2)cc1OC`, for which the Potency entry was “inactive”.

In the case of `OC(CNCc1cccc(Br)c1)c1ccccc1` (stereo not given), the Potency result is “inactive”.

Take `COc1ccc(-c2cc(C3CC3)nc(N)c2C#N)cc1`: the Potency entry was “inactive”.

Take `CCOC(=O)c1sc2nc(OCc3cccnc3)cc(C)c2c1N`: the Potency result was “inactive”.

Turning to `CCn1nc(NC(=O)c2cccnc2)c2cc3ccccc3nc21`, the Potency is 20.6 µM (active).

As for `CCOC(=O)c1cc(NC(=O)c2cccnc2)cc(C(=O)OCC)c1`, the Potency result was “inactive”.

Turning to `CC(=O)Nc1ccc(NC(=O)c2cc(C3CC3)nc3c2cnn3C(C)C)cc1`, the Potency entry was “inactive”.

As to `COc1ccc(Cc2noc(-c3ccc(OC)c(OC)c3)n2)cc1OC`, the Potency result was “inactive”.

`CCc1cc2c(-c3ccccc3)cc(=O)oc2c(CN2CCOCC2)c1O`: the Potency result is “inactive”.

As for `CCOC(=O)/C(C#N)=C/Nc1cc(OC)ccc1OC`, the Potency result was “inactive”.

As to `COc1ccc(-c2cc(NC=O)c3ncc(-c4ccc(C(C)=O)cc4)n3c2)cc1OC`, the Potency entry was “inactive”.

On to `Nc1nnc(-c2cn(-c3ccccc3)nc2-c2ccccc2)o1`, for which the Potency is 5.17 µM (active).

As to `COc1ccc(-c2nc(C#N)c(NCc3ccc(C)cc3)o2)cc1OC`, the Potency entry is “inactive”.

Regarding `CC(=O)Nc1nc(CC(C)C)cc2c1c(=O)oc1ccccc12`, the Potency entry is “inactive”.

Consider `Cc1ccc(C)c(S(=O)(=O)Nc2cc3c4c(c2)CCC(=O)N4CCC3)c1`, for which the Potency entry was “inactive”.

Regarding `Cc1ccc(NC(=O)Nc2ccc([N+](=O)[O-])cc2)nc1`, the Potency result is “inactive”.

Take `C/C(=N\Nc1nc2ccccc2[nH]1)c1ccc(C)o1`: the Potency result was “inactive”.

Regarding `O=[N+]([O-])c1cnccc1NC1CCCCC1`, the Potency entry is “inactive”.

Take `COc1ccc(C(C)=O)cc1COC(=O)c1ccc2c(c1)OCCO2`: the Potency result is “inactive”.

`COc1cc2c(cc1OC)CN(C(=O)c1ccc(S(=O)(=O)N(C)c3ccccc3)cc1)CC2`: the Potency result was “inactive”.

For the compound `COc1ccc(C2=Nn3c(nnc3-c3ccco3)SC2)cc1`, the Potency result was “inactive”.

Regarding `N#Cc1c(NCCCO)nc(-c2ccccc2)c2c1CCCC2`, the Potency result was “inactive”.

In the case of `N#Cc1c(-c2ccc(F)cc2)noc1N`, the Potency result was “inactive”.

For `Cc1nc(N2CCOCC2)c2cc(-c3ccccc3)sc2n1`, the Potency is 8.2 µM (active).

Turning to `O=C1CN(c2nc(-c3cccnc3)nc3sc4c(c23)CCCC4)CCN1`, the Potency entry is “inactive”.

`CCN=C1S/C(=C\c2cn(CC)c3ccccc23)C(=O)N1CC`: the Potency entry is “inactive”.

As to `CCOC(=O)c1c(C)n(-c2ccccc2)c2ccc(OCCN(C)C)cc12`, the Potency entry is “inactive”.

For `CCc1ccc(C(=O)COC(=O)c2cc([N+](=O)[O-])ccc2NCCO)cc1`, the Potency entry is “inactive”.

Turning to `O=C(Cn1nc(-c2ccc(N3CCOCC3)c([N+](=O)[O-])c2)c2ccccc2c1=O)N1CCCCC1`, the Potency entry is “inactive”.

For `COC(=O)c1ccc(OCC2c3cc(OC)c(OC)cc3CCN2C(C)=O)cc1` (stereo not given), the Potency entry was “inactive”.

In the case of `COc1ccc(-c2csc(C(C)(NC(C)=O)c3ccccc3)n2)cc1` (stereo not given), the Potency result is “inactive”.

Consider `COc1ccc(CCN(C)C(=O)CCc2nnc(-c3ccccc3)o2)cc1OC`, for which the Potency result was “inactive”.

For the compound `COc1ccc(-c2nnc(OCc3nc4ccccc4n3C)c3ccccc23)cc1`, the Potency entry was “inactive”.

Regarding `c1cc2c(cc1C1=Nn3c(nnc3C3CCCCC3)SC1)OCO2`, the Potency result is “inactive”.

On to `COc1cccc(C2=CC(=O)C[C@H](c3ccc(OC)c(OC)c3)C2)c1`, for which the Potency entry is “inactive”.

For the compound `CCOCCCn1c(=NC(=O)c2cccnc2)c(C(=O)OCC)cc2c(=O)n3ccccc3nc21`, the Potency result was “inactive”.

Take `CCOc1ncccc1C(=O)OCc1ccc(C(=O)OC)o1`: the Potency entry was “inactive”.

Take `COc1cccc(C2CC(=O)Nc3cc(OC)c(OC)c(OC)c32)c1OC` (stereo not given): the Potency entry was “inactive”.

On to `CCOc1ccc(Oc2c(/C=N/NC(N)=O)c(C)nn2-c2ccccc2)cc1`, for which the Potency entry was “inactive”.

As to `COc1ccc(C)cc1N(C(=O)c1snc(C(N)=O)c1N)C(C(=O)NC1CCCCC1)c1ccc(C)o1` (stereo not given), the Potency result is “inactive”.

Regarding `COc1ccc(N(CC(=O)N/N=C/c2ccc(OC)c(OC)c2)S(=O)(=O)c2ccccc2)cc1`, the Potency entry is “inactive”.

As for `COc1ccc(C2=Nn3c(nnc3-c3ccccn3)SC2)cc1OC`, the Potency entry was “inactive”.

With `CN(C)c1ccc(N=Nc2ccccc2C(=O)OCC(=O)Nc2ccccc2C(F)(F)F)cc1`, the Potency result was “inactive”.

Turning to `COCCNc1nc(Nc2ccc(C)cc2C)c2sccc2n1`, the Potency is 9.2 µM (active).

As to `CSc1ncccc1C(=O)OCc1c(F)cccc1Cl`, the Potency result was “inactive”.

For the compound `CC(=O)c1cc(C#N)c(SCC(=O)OC(C)(C)C)nc1C`, the Potency result is “inactive”.

In the case of `N#Cc1nc(-c2cccs2)oc1NCc1ccco1`, the Potency result is “inactive”.

Values taken from PubChem BioAssay AID743262 (National Center for Advancing Translational Sciences (NCATS), 2014).
